Among the data in ChEMBL document CHEMBL3988442, “University of Dundee, Small-Polar-MMV Screening Library” (2021) are Percent Effect values, retold here.

Common to all, as to parameters: scale not given: direction of the effect not stated beside the values
Experiment [1] addresses Protein translocase subunit SecA (Escherichia coli (strain K12)) (UniProt P10408). The experiment in a line: Assay to Identify E. coli SecA ATPase Inhibitors. In kind it is functional. To be noted: 30 µM.
For experiment [2], the target named is T1, Ubiquitin-activating enzyme e1, putative (Leishmania donovani (strain BPK282A1)) (UniProt E9BSI1).
T1 sequence (whole entry): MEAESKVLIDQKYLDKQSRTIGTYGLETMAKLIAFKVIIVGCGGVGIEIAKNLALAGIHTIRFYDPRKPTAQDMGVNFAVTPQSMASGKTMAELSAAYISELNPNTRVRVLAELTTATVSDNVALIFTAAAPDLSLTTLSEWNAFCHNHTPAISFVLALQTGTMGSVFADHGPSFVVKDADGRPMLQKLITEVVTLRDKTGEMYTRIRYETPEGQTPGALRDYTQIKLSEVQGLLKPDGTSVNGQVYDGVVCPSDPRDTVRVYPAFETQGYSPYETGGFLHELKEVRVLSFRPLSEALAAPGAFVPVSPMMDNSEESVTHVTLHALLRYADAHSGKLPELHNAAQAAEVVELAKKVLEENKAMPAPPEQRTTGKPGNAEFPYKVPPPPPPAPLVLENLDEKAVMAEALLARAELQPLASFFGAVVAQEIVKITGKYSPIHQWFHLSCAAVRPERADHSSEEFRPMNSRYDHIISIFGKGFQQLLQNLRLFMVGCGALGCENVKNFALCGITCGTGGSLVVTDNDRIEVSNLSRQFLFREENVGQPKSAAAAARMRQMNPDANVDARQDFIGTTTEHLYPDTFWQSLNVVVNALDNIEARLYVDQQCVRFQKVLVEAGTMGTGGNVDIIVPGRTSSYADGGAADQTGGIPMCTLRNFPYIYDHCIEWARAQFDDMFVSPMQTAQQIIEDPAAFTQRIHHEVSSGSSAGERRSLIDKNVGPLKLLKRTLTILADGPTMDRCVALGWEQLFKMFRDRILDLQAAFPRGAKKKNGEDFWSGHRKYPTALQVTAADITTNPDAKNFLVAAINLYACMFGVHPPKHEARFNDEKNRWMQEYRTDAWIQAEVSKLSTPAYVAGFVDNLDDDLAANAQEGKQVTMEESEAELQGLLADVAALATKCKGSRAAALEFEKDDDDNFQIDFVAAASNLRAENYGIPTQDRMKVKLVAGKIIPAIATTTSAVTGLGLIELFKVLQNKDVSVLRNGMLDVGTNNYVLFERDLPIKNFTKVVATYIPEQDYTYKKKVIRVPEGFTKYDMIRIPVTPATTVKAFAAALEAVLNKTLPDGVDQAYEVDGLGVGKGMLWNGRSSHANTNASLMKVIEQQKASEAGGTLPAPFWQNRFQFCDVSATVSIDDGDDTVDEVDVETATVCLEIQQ
The experiment in a line: Leishmania donovani Ubiquitin Activating Enzyme (LdE1). The note with it: 30 µM. It counts as functional.

The target of experiment [3] is AMP-activated protein kinase, AMPK (Homo sapiens) (UniProt P54646+O43741+P54619+Q9UGJ0+Q9Y478+Q13131+Q9UGI9). The experiment in a line: AMP-dependent Kinase enzyme assay. An in vitro enzyme assay that detects ADP turnover that is directly proportional to AMPK activity. This uses naive AMPK that is activated during the assay with MK-8722. In kind it is functional. The note with it: 30 µM.

Experiment [4] has as its target Sialic acid-binding Ig-like lectin 9 (Homo sapiens) (UniProt Q9Y336). The experiment in a line: Hs-Siglec9 ALPHAscreen SOP 20170721. The note with it: 10 µM.
Another experiment deals with Trypanosoma cruzi. The experiment in a line: Trypanosoma cruzi phosphomannomutase and mannose-1-phosphate guanylyltransferase assay. It counts as functional. The note with it: 10 µM.
Experiment [5] deals with T2, Arginase-2, mitochondrial (Homo sapiens) (UniProt P78540).
T2 sequence (whole entry): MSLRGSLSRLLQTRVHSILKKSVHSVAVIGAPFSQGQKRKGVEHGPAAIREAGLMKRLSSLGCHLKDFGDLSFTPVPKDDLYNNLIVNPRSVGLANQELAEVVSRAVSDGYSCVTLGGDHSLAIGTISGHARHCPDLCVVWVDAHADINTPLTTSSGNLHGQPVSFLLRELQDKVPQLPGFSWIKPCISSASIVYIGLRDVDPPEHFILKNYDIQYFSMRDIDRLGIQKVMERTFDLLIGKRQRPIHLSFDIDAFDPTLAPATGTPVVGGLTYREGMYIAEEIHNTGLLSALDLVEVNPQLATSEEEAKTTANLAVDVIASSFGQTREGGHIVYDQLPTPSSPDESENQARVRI
Briefly: in vitro enzyme assay to detect the production of urea directly proportional to the activity of Arginase II. Note: in the data most compounds retested in dose-response had high values. The note with it: 33.3 µM. It counts as functional.

The target of experiment [6] is T3, Proteasome subunit beta (Trypanosoma cruzi) (UniProt O96673).
T3 sequence (whole entry): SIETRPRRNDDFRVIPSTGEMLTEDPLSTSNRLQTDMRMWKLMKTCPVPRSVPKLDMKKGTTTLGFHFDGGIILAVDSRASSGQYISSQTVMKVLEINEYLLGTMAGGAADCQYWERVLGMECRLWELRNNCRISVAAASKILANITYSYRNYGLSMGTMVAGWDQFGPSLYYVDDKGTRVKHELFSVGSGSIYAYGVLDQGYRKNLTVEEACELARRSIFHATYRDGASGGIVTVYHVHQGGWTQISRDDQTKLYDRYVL
The experiment in a line: Trypanosoma cruzi proteasome chymotrypsin-like activity (TcProtChymo) assay. Note: in the data most compounds retested in dose-response had high values. It counts as functional. To be noted: 9.37 µM.

For a further experiment, the species on record is Homo sapiens. The experiment in a line: To identify inhibition of the IFN signalling (Jak-Stat) pathway via expression of an eGFP reporter gene under the control of an IFN-stimulated response element (ISRE) containing MxA promoter. In kind it is functional. The note with it: 30 µM.
Experiment [7] addresses T4, Tyrosyl-tRNA synthetase, putative (Trypanosoma cruzi (strain CL Brener)) (UniProt Q4DSP6).
T4 sequence (whole entry): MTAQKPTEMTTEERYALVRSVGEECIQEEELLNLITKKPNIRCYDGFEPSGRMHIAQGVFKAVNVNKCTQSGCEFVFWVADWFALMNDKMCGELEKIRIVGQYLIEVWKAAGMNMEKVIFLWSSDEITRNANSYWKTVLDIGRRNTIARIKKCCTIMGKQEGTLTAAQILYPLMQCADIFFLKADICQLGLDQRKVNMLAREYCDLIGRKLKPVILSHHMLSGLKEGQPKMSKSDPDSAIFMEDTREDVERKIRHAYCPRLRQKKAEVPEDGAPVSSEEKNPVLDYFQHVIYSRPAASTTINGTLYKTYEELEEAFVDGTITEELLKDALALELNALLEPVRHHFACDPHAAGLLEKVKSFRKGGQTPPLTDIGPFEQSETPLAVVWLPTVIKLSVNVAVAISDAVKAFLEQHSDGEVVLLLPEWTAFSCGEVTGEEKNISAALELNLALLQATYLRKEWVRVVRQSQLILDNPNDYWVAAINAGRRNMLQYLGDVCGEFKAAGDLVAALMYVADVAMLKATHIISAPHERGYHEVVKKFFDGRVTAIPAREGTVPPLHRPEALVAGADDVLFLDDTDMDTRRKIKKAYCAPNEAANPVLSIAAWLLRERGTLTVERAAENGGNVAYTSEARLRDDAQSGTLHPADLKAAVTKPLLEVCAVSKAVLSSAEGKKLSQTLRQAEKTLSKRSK
Briefly: Trypanosoma cruzi tyrosyl tRNA synthetase (TcYRS) _High Tyrosine SOP. Note: in the data most compounds retested in dose-response had high values. To be noted: 30 µM. It counts as functional.

Experiment [8] addresses T4, Tyrosyl-tRNA synthetase, putative (Trypanosoma cruzi (strain CL Brener)). Briefly: Trypanosoma cruzi tyrosyl tRNA synthetase (TcYRS) SOP. It counts as functional. To be noted: 30 µM.
Experiment [9] has as its target Chromo domain-containing protein 1 (Saccharomyces cerevisiae (strain ATCC 204508 / S288c) (Baker's yeast)) (UniProt P32657). The experiment in a line: ScCHD-1 Enzyme Inhibition Assay. Note: in the data most compounds retested in dose-response had high values. It counts as functional. The note with it: 30 µM.

Structures are written as SMILES. For some of these results: Measured potencies and affinities stand elsewhere.

Sialic acid-binding Ig-like lectin 9 (Homo sapiens), sequence (Q9Y336 whole entry): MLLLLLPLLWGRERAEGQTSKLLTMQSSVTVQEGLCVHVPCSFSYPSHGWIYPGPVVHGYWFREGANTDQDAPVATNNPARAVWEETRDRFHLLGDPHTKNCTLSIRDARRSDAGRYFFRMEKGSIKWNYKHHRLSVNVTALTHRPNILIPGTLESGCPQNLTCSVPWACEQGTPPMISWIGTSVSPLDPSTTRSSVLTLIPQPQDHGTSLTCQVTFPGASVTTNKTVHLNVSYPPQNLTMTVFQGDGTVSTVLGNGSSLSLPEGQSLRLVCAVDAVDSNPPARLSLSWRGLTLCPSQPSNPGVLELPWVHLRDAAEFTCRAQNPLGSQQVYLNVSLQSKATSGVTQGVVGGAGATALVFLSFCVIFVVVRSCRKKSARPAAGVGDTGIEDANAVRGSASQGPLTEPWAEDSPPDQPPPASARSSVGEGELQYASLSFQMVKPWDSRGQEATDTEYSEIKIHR
Protein translocase subunit SecA (Escherichia coli (strain K12)), sequence (P10408 whole entry): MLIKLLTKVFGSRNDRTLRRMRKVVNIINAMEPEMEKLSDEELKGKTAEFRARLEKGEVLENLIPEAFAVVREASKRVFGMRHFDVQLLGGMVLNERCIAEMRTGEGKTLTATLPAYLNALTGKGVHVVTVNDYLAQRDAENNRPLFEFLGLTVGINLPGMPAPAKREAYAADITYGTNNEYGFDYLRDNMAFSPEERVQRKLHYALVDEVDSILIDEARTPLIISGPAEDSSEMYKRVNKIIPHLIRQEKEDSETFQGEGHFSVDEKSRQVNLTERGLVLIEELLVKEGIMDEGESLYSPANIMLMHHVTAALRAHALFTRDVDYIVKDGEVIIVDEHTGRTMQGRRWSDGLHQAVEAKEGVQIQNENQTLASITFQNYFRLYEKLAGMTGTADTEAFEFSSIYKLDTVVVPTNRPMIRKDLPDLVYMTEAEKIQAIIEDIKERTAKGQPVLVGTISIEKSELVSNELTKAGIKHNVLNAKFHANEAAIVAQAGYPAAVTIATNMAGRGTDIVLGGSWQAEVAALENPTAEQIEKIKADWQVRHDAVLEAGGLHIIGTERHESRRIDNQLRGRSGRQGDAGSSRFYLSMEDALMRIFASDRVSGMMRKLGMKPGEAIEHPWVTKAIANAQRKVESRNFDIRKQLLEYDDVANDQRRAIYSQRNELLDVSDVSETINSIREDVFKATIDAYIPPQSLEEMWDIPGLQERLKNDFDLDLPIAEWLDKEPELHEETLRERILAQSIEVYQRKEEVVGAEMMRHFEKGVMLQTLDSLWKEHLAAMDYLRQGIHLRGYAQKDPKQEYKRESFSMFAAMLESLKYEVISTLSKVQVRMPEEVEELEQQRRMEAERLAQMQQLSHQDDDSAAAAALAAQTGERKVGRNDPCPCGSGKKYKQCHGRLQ
Chromo domain-containing protein 1 (Saccharomyces cerevisiae (strain ATCC 204508 / S288c) (Baker's yeast)), sequence (P32657 whole entry, the tested form may be a part): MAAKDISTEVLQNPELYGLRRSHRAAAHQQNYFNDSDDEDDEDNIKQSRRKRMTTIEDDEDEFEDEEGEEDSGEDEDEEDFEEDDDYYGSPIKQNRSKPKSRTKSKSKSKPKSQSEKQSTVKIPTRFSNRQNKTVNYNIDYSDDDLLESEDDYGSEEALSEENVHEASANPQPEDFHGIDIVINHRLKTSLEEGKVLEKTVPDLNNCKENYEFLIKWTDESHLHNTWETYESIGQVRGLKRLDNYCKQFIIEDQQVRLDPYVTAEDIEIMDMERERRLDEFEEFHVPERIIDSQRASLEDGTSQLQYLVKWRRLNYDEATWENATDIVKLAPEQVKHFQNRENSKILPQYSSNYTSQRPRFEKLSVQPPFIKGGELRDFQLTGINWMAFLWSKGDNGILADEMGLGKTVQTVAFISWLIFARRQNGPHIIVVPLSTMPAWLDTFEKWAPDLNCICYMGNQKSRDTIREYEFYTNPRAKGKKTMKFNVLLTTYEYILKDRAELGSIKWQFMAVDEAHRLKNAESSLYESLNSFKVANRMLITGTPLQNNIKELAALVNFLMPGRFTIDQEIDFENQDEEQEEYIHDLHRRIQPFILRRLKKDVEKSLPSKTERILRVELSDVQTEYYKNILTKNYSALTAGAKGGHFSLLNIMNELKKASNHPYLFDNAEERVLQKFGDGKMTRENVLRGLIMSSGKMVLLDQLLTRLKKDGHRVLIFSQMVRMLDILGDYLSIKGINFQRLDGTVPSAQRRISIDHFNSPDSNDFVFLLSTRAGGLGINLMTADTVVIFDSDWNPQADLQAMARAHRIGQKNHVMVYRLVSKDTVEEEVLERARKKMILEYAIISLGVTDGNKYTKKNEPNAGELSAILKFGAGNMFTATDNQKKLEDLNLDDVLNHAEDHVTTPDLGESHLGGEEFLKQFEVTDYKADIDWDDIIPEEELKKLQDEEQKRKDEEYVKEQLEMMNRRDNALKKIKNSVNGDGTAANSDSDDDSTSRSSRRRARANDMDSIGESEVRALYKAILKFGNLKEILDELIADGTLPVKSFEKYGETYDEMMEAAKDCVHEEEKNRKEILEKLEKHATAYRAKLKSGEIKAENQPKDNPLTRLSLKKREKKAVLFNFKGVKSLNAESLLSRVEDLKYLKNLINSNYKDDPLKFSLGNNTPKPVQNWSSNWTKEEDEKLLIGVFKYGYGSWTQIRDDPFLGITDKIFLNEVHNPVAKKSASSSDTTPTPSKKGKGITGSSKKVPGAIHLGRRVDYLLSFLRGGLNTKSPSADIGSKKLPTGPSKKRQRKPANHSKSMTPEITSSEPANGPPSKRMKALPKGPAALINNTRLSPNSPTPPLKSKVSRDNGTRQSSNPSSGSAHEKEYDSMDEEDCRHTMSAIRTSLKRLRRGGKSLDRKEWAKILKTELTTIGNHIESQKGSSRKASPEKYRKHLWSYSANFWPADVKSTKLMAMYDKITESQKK

On to `CCS(=O)(=O)CCn1ccc(NC(=O)CCc2cccc(C)c2)n1`, for which the Percent Effect is -1.95% in experiment [1]; 5.41% in [2]; 2.06% in [3]; -5.21% in experiment [4]; -3.91% in the experiment with Trypanosoma cruzi; -2.08% in [5]. The Percent Effect in experiment [6] was 11.8%; in the experiment listed under Homo sapiens, 5.07%; in experiment [7], 9.9%; in experiment [8], 13.4%; in experiment [9], 4.48%.
Regarding `c1cncc(-c2nccc(CN3CCCC3)n2)c1`, the Percent Effect in experiment [1] was -0.958%; in experiment [2] it was 6.76%; in experiment [3], 11.4%; in experiment [4], -5.74%; in the experiment on Trypanosoma cruzi, 2.37%; in [5], -22%. For the same compound, the Percent Effect is 19.5% in experiment [6]; -2.71% in the experiment filed under Homo sapiens; 9.68% in experiment [7]; 14.3% in experiment [8]; -16.2% in experiment [9].
Regarding `N#Cc1ccccc1N1CCCN(C(=O)CCc2nccs2)CC1`, the Percent Effect was -2.01% in experiment [1]; 12.7% in [2]; -0.172% in experiment [3]; 4.85% in experiment [4]; -4.25% with Trypanosoma cruzi; 5.7% in experiment [5]. Moreover, the Percent Effect in experiment [6] is 3.36%; in the experiment listed under Homo sapiens, 17.5%; in experiment [7], 3.45%; in experiment [8], 11.4%; in experiment [9], -6.41%.
`Cn1cnc2c1C(COCC1CC1)CN(Cc1ccsc1)C2` (stereo unspecified): the Percent Effect is -1.29% in experiment [1]; 13% in experiment [2]; 3.5% in [3]; -4.76% in experiment [4]; -1.68% in the experiment on Trypanosoma cruzi; 7.1% in experiment [5]. The Percent Effect in experiment [6] is 20.2%; in the experiment listed under Homo sapiens it was 6.71%; in experiment [7], 6.35%; in experiment [8], 11.5%; in [9] it was -6.29%.
Consider `CCn1cnnc1CNC(=O)CCC(=O)c1ccc2c(c1)OCCO2`, for which the Percent Effect is -8.9% in experiment [1]; 16.2% in [2]; -8.33% in [3]; 6.97% in experiment [4]; 6.7% with Trypanosoma cruzi; -10% in experiment [5]. Besides, the Percent Effect in experiment [6] is 15.3%; in the experiment filed under Homo sapiens, 11.5%; in experiment [7], 10.3%; in experiment [8], 23.5%; in experiment [9] it was -8.22%.
As to `O=C(C1CC1)N1CCN(Cc2coc(-c3ccc(Cl)cc3)n2)CC1`, the Percent Effect in experiment [1] is -5.03%; in experiment [2] it was -7.79%; in [3], 1.6%; in [4], 13.9%; in the experiment with Trypanosoma cruzi, 8.8%; in experiment [5], -1.42%. In addition, the Percent Effect in [6] was -3.38%; in the experiment listed under Homo sapiens, 43%; in experiment [7], 3.88%; in experiment [8], 0%; in experiment [9] it was -5.59%.
For the compound `Cc1[nH]ncc1C(=O)N1CCCC(n2cncn2)C1` (stereo unspecified), the Percent Effect in experiment [1] was -6.67%; in [2], 1.27%; in experiment [3], 7.75%; in experiment [4], 26.4%; in the experiment with Trypanosoma cruzi, -0.308%; in experiment [5], 3.23%. Further, the Percent Effect is 4.63% in experiment [6]; 9.83% in the experiment listed under Homo sapiens; 1.04% in experiment [7]; 0% in experiment [8]; -6.77% in [9].
For `CCOCC(O)CN1CCN(C(=O)c2cccnc2OC)CC1` (stereo unspecified), the Percent Effect in experiment [1] is -3.44%; in experiment [2], 0%; in experiment [3], 4.2%; in experiment [4] it was 3.65%; with Trypanosoma cruzi, -0.936%; in [5] it was 2.85%. Moreover, the Percent Effect was -3.72% in experiment [6]; 5.16% in the experiment filed under Homo sapiens; 3.88% in experiment [7]; 0% in experiment [8]; 1.44% in [9].
With `Cc1cc(CN(C)C(=O)NC2CCCN(c3ncccn3)C2)no1` (stereo unspecified), the Percent Effect is -1.33% in experiment [1]; 5.26% in [2]; 1.46% in experiment [3]; 4.34% in [4]; 3.01% in the experiment with Trypanosoma cruzi; -1.92% in experiment [5]. Besides, the Percent Effect is 2.34% in experiment [6]; -2.99% in the experiment listed under Homo sapiens; 9.31% in experiment [7]; 21.9% in [8]; -10.3% in [9].
Consider `CS(=O)(=O)N1CCOCC2(CN(Cc3ccco3)CCO2)C1` (stereo unspecified), for which the Percent Effect in experiment [1] is -1.05%; in experiment [2], 5.48%; in experiment [3] it was 3.7%; in experiment [4], 1.39%; in the experiment with Trypanosoma cruzi it was -1.19%; in [5] it was 4.79%. Also, the Percent Effect in experiment [6] was 5.39%; in the experiment listed under Homo sapiens, 1.38%; in experiment [7], 6.25%; in [8] it was 11.1%; in experiment [9] it was 0.698%.
In the case of `Cn1cc(Br)c(=O)c(NS(=O)(=O)c2cc(F)ccc2Cl)c1`, the Percent Effect is -3.11% in experiment [1]; 2.7% in [2]; -8.02% in experiment [3]; 5.84% in experiment [4]; 9.07% in the experiment with Trypanosoma cruzi; -2.38% in experiment [5]. For the same compound, the Percent Effect in experiment [6] is 13.3%; in the experiment listed under Homo sapiens it was 6.19%; in experiment [7] it was 0.529%; in experiment [8] it was -2.44%; in [9], -0.642%.
